Compound activity (PubChem)
This is a sample that favours compounds with a hit; in the whole collection about 4.1% have one here.
EBV LMP1 NFkB: EBV LMP1-driven NF-kappaB luciferase reporter inhibitors, primary screen, cell-based, luminescence, single point | LMP1-induced NF-kappaB luciferase reporter cells | inhibition, % at 12.5 µM | 350,000 compounds, 0.69% hits; in the data active = inhibition above about 41%;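 note: 0% = neutral control wells and 100% = reference inhibitor control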
TWEAK-Fn14 inh: inhibitors of TWEAK-Fn14 signaling, primary screen, luciferase reporter cells, uHTS; TWEAK-stimulated Fn14 reporter cells, luciferase luminescence, 8 h; inhibition, % at 10 µM; 360,000 compounds, 2% hits; in the data active = inhibition above about 50%
TROY NFkB inh: inhibitors of TROY-driven NF-kB signaling, primary screen, Q293 LMP1-TROYcd cells, NF-kB luciferase, uHTS. Q293 LMP1-TROYcd NF-kB luciferase reporter, 4 h. inhibition, % at 10 µM. 360,000 compounds, 0.98% hits. AID 1347056, 2019;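 active = compounds whose plate-normalised and pattern-corrected inhibition of the luciferase reporter signal at the single screening dose is 50% or more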
Peg3 promoter: Peg3 promoter-driven luciferase inhibitors, primary screen, cell-based, HeLa, luciferase luminescence | inhibition, % at 20 µM | AID 588405, 2011 | HeLa PEG-Prom luciferase reporter, overnight | 360,000 compounds, 1.7% hits;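 active = inhibition of at least 50% at 20 µM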
Shn3 inh set2: reduction of Shn3 3'UTR firefly luciferase signal, primary screen, Schnurri-3 inhibitor project, cell-based, Clone20 osteoblasts, set 2; Clone20 osteoblast Shn3 3'UTR firefly luciferase, 24 h; inhibition, % at 12.5 µM; 360,000 compounds, 0.52% hits;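 active = mean inhibition of at least 75% with every replicate also reaching 75%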;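 note: 0% = median of neutral control wells and 100% = pilot-screen positive control compound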
TRPM1 prom inh: inhibitors of MITF-dependent TRPM1 promoter reporter, primary screen, cell-based, SK-MEL-5, single point, luciferase | SK-MEL-5 TRPM1 promoter luciferase, 24 h | inhibition, % at 12.5 µM | 330,000 compounds, 0.83% hits | AID 488899, 2010;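 active = mean inhibition across replicates of 60% or more, whatever share of single replicates reaches that level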
The depositor's hits bear a star; nt = no result given.

SMILES	EBV LMP1 NFkB	TWEAK-Fn14 inh	TROY NFkB inh	Peg3 promoter	Shn3 inh set2	TRPM1 prom inh
Cc1ccc(C=Nc2ccc(N(C)C)cc2)o1	-10	62*	5	-124	10	-4
COCCNC(=O)C1(C)CCCN(Cc2ccc(OC)cc2)C1 (stereo not drawn)	nt	12	14	10	11	nt
CCOC(=O)N1CCN(C(=O)/C(=C/c2cccc3ccccc23)NC(=O)c2ccc(OC)cc2)CC1	-10	19	56*	-35	-25	-18
O=C(Nc1cccc(S(=O)(=O)Nc2ccc(Cl)cc2)c1)c1ccc(Cl)nc1	14	80*	53*	19	91*	35
COc1ccccc1CCC(=O)Nc1nc2ccccc2[nH]1	20	50*	-49	-152	-84	-76
CCOC(=O)CNC(=O)CSc1nnc(NC(=O)c2ccc(C)cc2)s1	55*	68*	-1	36	34	42
COc1cccc(NS(=O)(=O)c2ccc3c(c2)CCN3C(C)=O)c1	11	25	9	15	63	10
COc1ccc(NC(=O)C2CCCN(S(=O)(=O)c3cccc4nonc34)C2)c(OC)c1 (stereo not drawn)	63*	0	1	18	-5	-2
O=C(Cn1ncc2c1-c1ccccc1OC2)N1CCc2ccccc21	3	-3	1	-12	-47	0
Cc1cc(OCC(=O)Nc2ccccn2)c2c(C)cc(=O)oc2c1	49*	-42	-14	-40	-6	-12
O=C(Nc1ccc(Cl)cc1)c1nc[nH]c1C(=O)NCCCCNC(=O)c1[nH]cnc1C(=O)Nc1ccc(Cl)cc1	-1	50	7	80*	11	18
COc1ccc(CC(=O)Nc2ccc(-c3nnc(-c4ccccc4)o3)cc2)cc1OC	-10	-1	-29	-61	5	-20
NS(=O)(=O)c1ccc(CCNc2ccn3nc(-c4cccc(C(F)(F)F)c4)cc3n2)cc1	nt	80*	66*	41	20	nt
O=C(Nc1ccc(S(=O)(=O)N2CCOCC2)cc1)c1cc(-c2ccccc2O)n[nH]1	-10	3	27	47	nt	-4
Fc1ccccc1-c1csc(=Nc2cccnc2)n1CCCn1ccnc1	2	55*	25	-67	52	-10
CC(OC(=O)c1nccnc1N)C(=O)Nc1ccc(S(=O)(=O)N2CCCC2)cc1 (stereo not drawn)	-3	-1	-5	6	-16	-5
Cc1ccc(S(=O)(=O)N2CC3CCCC2C3)cc1 (stereo not drawn)	2	8	1	4	4	7
CN(C(=O)COC(=O)c1ccc2ccccc2n1)C1CCCCC1	0	7	-8	3	4	3
Oc1ccc(C[C@H]2CNC(=S)N2C[C@H]2CCCN2C[C@H](Cc2ccccc2)N2C[C@H](Cc3ccc(O)cc3)N(CC3CCCCCC3)C2=S)cc1	nt	19	-24	76*	-1	nt
Nc1nnnn1/N=C/c1ccc(F)cc1	3	-13	-7	-3	10	-15
O=C(O)c1ccc(N/N=C/c2cc3cc4c(cc3nc2Cl)OCCO4)cc1	42*	30	-16	-62	-29	-7
O=C(Nc1ccc(/C=C/c2nc3ccccc3o2)cc1)c1c(F)cccc1F	-22	38	59*	-209	2	-17
O=C(N/N=C/c1c(O)ccc2ccccc12)C(=O)N1CCCC1	24	8	22	30	82*	nt
Cc1cc(NC(=O)COC(=O)C2CCN(S(=O)(=O)c3ccc(Cl)cc3)CC2)no1	11	-14	-3	8	26	-7
Cc1cc(C)c2c(N)c(C(=O)c3ccc(Cl)cc3Cl)sc2n1	12	52*	30	-1	29	4
CC(C)C[C@H]1CNC(=S)N1C[C@H]1CCCN1C[C@H](CC(C)C)N1C[C@H](Cc2ccc(O)cc2)N(CCc2ccccc2)C1=S	nt	22	17	69*	-3	nt
CCOc1ccccc1NS(=O)(=O)c1ccc2c(c1)N(C)CCO2	nt	12	-22	2	17	-7
CSc1cccc2sc(NC(=O)C3=COCCO3)nc12	-9	-5	-45	-192	-42	-78
